Cardiac RTF inh – cardiac RTF calcium desensitization; hit rate 0.12% among 340,000; IANBD-labeled cardiac RTF, Ca2+ fluorescence; P19429+P45379; inhibition, % at 7.15 µM; AID 493244;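 active = inhibition above the mean inhibition of all tested compounds plus 3 SD, cut at about 17% in these data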;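 note: assay run at fixed EC70 calcium of 1.6 mM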
Bcl-xL primary – blocks human Bcl-xL binding to Bim BH3 peptide. Q07817. GST-Bcl-xL / FITC-Bim BH3 peptide fluorescence polarization. inhibition, % at 10.9 µM. hit rate 0.7% among 320,000. AID 2129;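 active = inhibition above the mean of all tested compounds plus 3 SD, cutoff set per campaign, cut at about 30% in these data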;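 note: 0% = DMSO wells and 100% = unlabeled Bim-BH3 peptide competitor; inhibitors lower millipolarization by displacing the labeled peptide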
Target sequence (Q07817 whole entry, looked up): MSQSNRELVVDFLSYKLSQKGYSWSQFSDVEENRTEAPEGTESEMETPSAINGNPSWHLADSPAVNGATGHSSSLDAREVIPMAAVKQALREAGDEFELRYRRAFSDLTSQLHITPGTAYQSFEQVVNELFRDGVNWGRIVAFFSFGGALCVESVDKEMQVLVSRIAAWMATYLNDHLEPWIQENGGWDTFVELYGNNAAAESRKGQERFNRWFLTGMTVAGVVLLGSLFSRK
GLD-1 TGE inh – GLD-1-TGE RNA interaction inhibition (C. elegans); inhibition, % at 5.96 µM; hit rate 0.44% among 320,000; purified GLD-1 + fluorescein TGE RNA, fluorescence polarization;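 active = percent inhibition above a per-plate cutoff, the plate mean of test compounds plus 3 SD, cut at about 30% in these data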;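 note: 0% = DMSO wells with GLD-1 and probe and 100% = wells lacking GLD-1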
Target sequence (Q17339 whole entry, looked up): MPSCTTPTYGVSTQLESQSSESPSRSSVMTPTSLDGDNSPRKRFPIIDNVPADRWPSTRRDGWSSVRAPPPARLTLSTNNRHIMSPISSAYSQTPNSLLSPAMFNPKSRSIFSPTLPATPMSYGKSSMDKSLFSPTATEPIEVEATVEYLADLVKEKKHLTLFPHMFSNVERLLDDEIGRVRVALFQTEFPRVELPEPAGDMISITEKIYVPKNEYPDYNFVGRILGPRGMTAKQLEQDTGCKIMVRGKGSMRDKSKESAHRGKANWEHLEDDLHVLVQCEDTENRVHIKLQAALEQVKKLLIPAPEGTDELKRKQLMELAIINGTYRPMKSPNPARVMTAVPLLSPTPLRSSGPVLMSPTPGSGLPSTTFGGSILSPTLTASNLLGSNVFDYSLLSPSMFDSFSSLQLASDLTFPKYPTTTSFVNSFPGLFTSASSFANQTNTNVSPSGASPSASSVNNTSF
RTF Ca sens act – cardiac RTF calcium sensitization; hit rate 0.24% among 340,000; IANBD-labeled TnC RTF fluorescence at EC20 calcium; 0% EC20 calcium, 100% full calcium; AID 493008; activation, % at 7.2 µM; P19429+P45379;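 active = activation above the mean over all tested compounds plus 3 SD, cut at about 30% in these data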;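 note: rise in fluorescence read as greater calcium sensitivity of cardiac thin filaments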
E coli Lon inh – inhibitors of E. coli Lon protease; P0A9M0; purified E. coli Lon protease, fluorescence polarization; inhibition, % at 7.94 µM; hit rate 0.42% among 360,000; AID 602123; in the data active = inhibition above about 13%, passing the limit was not always enough;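 note: 0% = enzyme with probe and DMSO and 100% = no enzyme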
Starred values were filed as active, the others as inactive. Compounds with a hit are over-represented: about 1.2% of the library has one in this group of screens.

For COc1ccc(NS(=O)(=O)c2cc(OC)ccc2OC)cc1 the results were Cardiac RTF inh 3.2, Bcl-xL primary 37.3*, GLD-1 TGE inh -1.7, RTF Ca sens act 3.0 and E coli Lon inh -5.7.
Screening O=C(CC1C(=O)NCCN1Cc1ccccn1)NCCc1ccccc1F (stereo not given) returned Cardiac RTF inh -0.8, Bcl-xL primary 30.3*, GLD-1 TGE inh 21.2, RTF Ca sens act -0.6 and E coli Lon inh 12.5.
Oc1ccc(-c2[nH]ncc2-c2cnn(-c3ccccc3)c2)c(O)c1 was read as Cardiac RTF inh 14.4, Bcl-xL primary 3.1, GLD-1 TGE inh 3.1, RTF Ca sens act 2.1 and E coli Lon inh -3.7.
`CN1C(=O)C(O)(CC(=O)c2ccncc2)c2ccccc21` (stereo not given) gave Cardiac RTF inh 1.1, Bcl-xL primary 0.5, GLD-1 TGE inh 5.6, RTF Ca sens act -16.6 and E coli Lon inh -7.6.
For CCNc1ccccc(-c2ccc3ccccc3n2)c1=O the results were Cardiac RTF inh -20.4, Bcl-xL primary 22.1, GLD-1 TGE inh 12.9, RTF Ca sens act 4.1 and E coli Lon inh -13.2.
For O=C(CSc1nnc(Cc2cc(=O)[nH]c(=O)[nH]2)n1-c1ccccc1)NCC1CCCO1 (stereo not given) the results were Cardiac RTF inh -1.9, Bcl-xL primary 15.5, GLD-1 TGE inh 24.8, RTF Ca sens act 10.9 and E coli Lon inh 9.2.
`O=C1NC(=O)N(Cc2ccccc2)C1=O` gave Cardiac RTF inh -1.3, Bcl-xL primary 56.6*, GLD-1 TGE inh 29.6, RTF Ca sens act -0.7 and E coli Lon inh 0.8.
`Cc1cc2c(c(=O)n1Cc1ccco1)C(c1cccnc1)C(C#N)=C(N)O2` (stereo not given) gave Cardiac RTF inh -12.0, Bcl-xL primary 47.1*, GLD-1 TGE inh 22.6, RTF Ca sens act 11.5 and E coli Lon inh -6.5.
For CC1CCCCN1C(=O)CSc1nc(C2CC2)nc2c1cnn2-c1ccccc1 (stereo not given) the results were Cardiac RTF inh -2.6, Bcl-xL primary 6.5, GLD-1 TGE inh 0.6, RTF Ca sens act 1.4 and E coli Lon inh -5.8.
CC(=O)C1=C(O)C(=O)N(c2cccc(C(=O)O)c2)C1c1ccccc1F (stereo not given) was read as Cardiac RTF inh -8.1, RTF Ca sens act 3.2 and E coli Lon inh 0.0.
`O=C(Nc1cccc([N+](=O)[O-])c1)Nc1cccc([N+](=O)[O-])c1` gave Cardiac RTF inh -17.0, Bcl-xL primary 6.2, GLD-1 TGE inh 4.5, RTF Ca sens act 0.3 and E coli Lon inh 10.4.
`COc1cccc(/C=C(\C#N)c2nc3ccccc3[nH]2)c1OCC(=O)O` gave Cardiac RTF inh -6.7, Bcl-xL primary -8.7, GLD-1 TGE inh -10.0, RTF Ca sens act -1.9 and E coli Lon inh -44.5.
Cn1c(O)c(/C=C2\C=NN=C2c2ccccc2)sc1=S was read as Cardiac RTF inh -7.5, Bcl-xL primary 1.6, GLD-1 TGE inh 1.3, RTF Ca sens act 3.8 and E coli Lon inh -2.0.
Screening c1cc2c(cc1NC1CCCCCC1)OCO2 returned Cardiac RTF inh 1.1, Bcl-xL primary 33.8*, GLD-1 TGE inh 2.0, RTF Ca sens act -2.2 and E coli Lon inh 4.2.
`CC[n+]1c(/C=C/C=C/N(C(C)=O)c2ccccc2)sc2ccccc21` gave Cardiac RTF inh -431.2, Bcl-xL primary -7.7, GLD-1 TGE inh -66.2, RTF Ca sens act 421.1* and E coli Lon inh -385.1.
`COc1cccc(/C=N/NC(=O)CCn2c3ccccc3c3ccccc32)c1` gave Cardiac RTF inh -6.7, Bcl-xL primary -0.1, GLD-1 TGE inh 6.1, RTF Ca sens act -0.7 and E coli Lon inh 2.9.
Screening COc1ccc(NC(=O)CCCN(C)S(=O)(=O)c2ccc(C)cc2)cc1 returned Cardiac RTF inh -2.1, Bcl-xL primary 1.3, GLD-1 TGE inh 2.2, RTF Ca sens act -1.2 and E coli Lon inh 3.5.
Cc1cccc(N2C(=O)C(O)=C(C(=O)c3cccs3)C2c2ccc(F)cc2)n1 (stereo not given) was read as Cardiac RTF inh -2.2, Bcl-xL primary 7.3, GLD-1 TGE inh 0.1, RTF Ca sens act -5.7 and E coli Lon inh -2.8.
`COCCNC(=O)C(c1cccs1)N(C(=O)Cn1nnc2ccccc21)c1cccc(C(C)=O)c1` (stereo not given) gave Cardiac RTF inh -0.2, Bcl-xL primary 6.6, GLD-1 TGE inh 0.8, RTF Ca sens act 10.8 and E coli Lon inh 1.3.
Cc1ccc2c(c1)c1nc3ccccc3nc1n2C was read as Cardiac RTF inh -10.0, Bcl-xL primary 58.1*, GLD-1 TGE inh 18.7, RTF Ca sens act 2.0 and E coli Lon inh 5.2.
CCOC(=O)CC1C(=O)NCCN1c1nc2ccc(C)cn2c(=O)c1/C=C1\SC(=S)N(CC(C)C)C1=O (stereo not given) was read as Cardiac RTF inh -231.3, Bcl-xL primary -0.7, GLD-1 TGE inh -44.3, RTF Ca sens act 182.1* and E coli Lon inh -248.5.
`Cc1cccc(NC(=S)N2CCCN(c3ncccc3[N+](=O)[O-])CC2)c1` gave Cardiac RTF inh 2.2, Bcl-xL primary 3.4, GLD-1 TGE inh 4.7, RTF Ca sens act -0.9 and E coli Lon inh -4.0.
For C#CCOCCOCCOCCNc1nc(N2CCN(C(=O)[C@H]([C@@H](C)CC)n3cc([C@@H](N)CO)nn3)CC2)nc(N2CCN(C(=O)[C@H]([C@@H](C)CC)n3cc([C@@H](N)CC(C)C)nn3)CC2)n1 the results were Cardiac RTF inh -19.3, Bcl-xL primary 43.4*, GLD-1 TGE inh 20.8, RTF Ca sens act 4.3 and E coli Lon inh 0.4.
For O=C1N=C(N2CCOCC2)S/C1=C\c1ccc(-c2ccccc2Cl)o1 the results were Cardiac RTF inh -13.5, Bcl-xL primary 40.0*, GLD-1 TGE inh -1.9, RTF Ca sens act 0.2 and E coli Lon inh 4.0.
For C[C@H](O)[C@H](O)[C@H]1CNc2nc(N)[nH]c(=O)c2N1 the results were Cardiac RTF inh -14.1, Bcl-xL primary 32.8*, GLD-1 TGE inh 20.2, RTF Ca sens act 7.7 and E coli Lon inh 6.1.
Screening CCOc1ccccc1NC(=O)CSc1nc(=O)n(CCCN2CCOCC2)c2c1CCC2 returned Cardiac RTF inh -25.5, Bcl-xL primary -0.3, GLD-1 TGE inh -2.7, RTF Ca sens act -5.4 and E coli Lon inh -9.8.
Screening O=C1CN(S(=O)(=O)c2ccccc2Cl)CCN1 returned Cardiac RTF inh 5.3, RTF Ca sens act 0.5 and E coli Lon inh 2.0.
CC(NC(=O)CN1CCC(C(N)=O)CC1)c1ccccc1 (stereo not given) was read as Cardiac RTF inh -2.9, Bcl-xL primary 0.0, GLD-1 TGE inh 1.6, RTF Ca sens act 48.3* and E coli Lon inh -7.1.
For Nc1ccc2c3c(cccc13)CC2 the results were Cardiac RTF inh -116.1, Bcl-xL primary 38.4*, GLD-1 TGE inh -27.5, RTF Ca sens act 15.6 and E coli Lon inh -52.4.
Screening Cn1c(/N=C/c2c(O)ccc3ccccc23)nc2ccccc21 returned Cardiac RTF inh -8.9, Bcl-xL primary 35.7*, GLD-1 TGE inh 5.2, RTF Ca sens act 2.7 and E coli Lon inh 3.3.
For COc1ccccc1N1CCN(C(=O)CNC(=O)Cn2cnc3sc(C)c(C)c3c2=O)CC1 the results were Cardiac RTF inh -6.9, Bcl-xL primary 5.7, GLD-1 TGE inh 4.7, RTF Ca sens act -4.0 and E coli Lon inh -12.1.
Screening COc1cccc(/C=C(/C#N)c2nc3ccccc3[nH]2)c1OC(C)C(=O)O (stereo not given) returned Cardiac RTF inh -0.7, Bcl-xL primary 7.1, GLD-1 TGE inh -2.6, RTF Ca sens act 34.7* and E coli Lon inh -13.6.
For CN(CC(=O)NC1CCCCCC1)S(=O)(=O)c1ccc2c(c1)n(C)c(=O)c(=O)n2C the results were Cardiac RTF inh 0.6, Bcl-xL primary 4.9, GLD-1 TGE inh -1.8, RTF Ca sens act 1.6 and E coli Lon inh -4.0.

Screening data from PubChem.
